Assay outcomes deposited in PubChem by National Center for Advancing Translational Sciences (NCATS).
Vaccinia mCherry = qHTS for Stage-Specific Inhibitors of Vaccinia Orthopoxvirus: mCherry Reporter Primary qHTS | Potency, µM (top dose mostly 36.5 µM), for the others: top-dose activity change, negative = inhibition, hits mostly inhibitors | AID 720579, 2013 | Vaccinia virus mCherry reporter infection, fluorescence | 310,000 compounds, 0.63% hits; calls by dose curve; tested in A549 cells; note: potency is the fitted concentration of half-maximal effect; nearly all actives have a fitted effect of over 35% in size
HCMV antiviral = qHTS Assay for inhibitors of the human cytomegalovirus (HCMV); AID 1259415, 2018; HFF cells, HCMV-luciferase reporter, 72 h; hits give low values; activity change, negative = inhibition, % at 57.5 µM; 410,000 compounds, 4.5% hits; in the data active = activity change below about -60%; inconclusive = no clear call, values can overlap the other calls; inactive = above about -39%
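Two compound doses tested in HFFs infected with HCMV-luciferase, MOI 1 PFU/cell, 72 h at 37C. Lysate luminescence read with OneGlo; data normalized against buffer-only and 10uM Salinomycin inhibitor controls.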
LASV entry inh = qHTS for Inhibitors of binding or entry into cells for Lassa Virus; Lassa virus pseudotype entry inhibition, cell reporter; Potency, µM (series often up to 37.9 µM), inactives show top-dose activity change, negative = inhibition, hits mostly inhibitors; 300,000 compounds, 1.2% hits; AID 540256, 2011; calls by dose curve; tested in HEK293 cells; note: potency is the fitted concentration of half-maximal effect; nearly all actives have a fitted effect of over 50% in size
FMDV antiviral = High Throughput Screening for Foot and Mouth Disease Virus Antivirals; Potency, µM (series often up to 57.9 µM), for inactives: top-dose activity change, negative = inhibition, most hits filed as inhibitors; 410,000 compounds, 1.2% hits; AID 1159524, 2015; FMDV antiviral cell-based qHTS; calls by dose curve; tested in HEK293T cells; note: read-out not given here; potency is the fitted concentration of half-maximal effect; nearly all actives have a fitted effect of over 45% in size
Marburg entry inh = qHTS for inhibitors of binding or entry into cells for Marburg Virus; 300,000 compounds, 1.8% hits; Marburg virus pseudotyped entry inhibition, cell reporter; Potency, µM (titrated, usually from 37.8 µM), for inactives: top-dose activity change, negative = inhibition, actives largely listed as inhibitors; calls by dose curve; tested in HEK293 cells; note: potency is the fitted concentration of half-maximal effect
Vaccinia Venus = qHTS for Stage-Specific Inhibitors of Vaccinia Orthopoxvirus: Venus Reporter Primary qHTS; 330,000 compounds, 0.46% hits; Potency, µM (doses to about 36.5 µM), inactives show at the highest dose activity change, negative = inhibition, usual class: inhibitors; Vaccinia virus Venus reporter expression, fluorescence; AID 720580, 2013; calls by dose curve; tested in A549 cells; note: potency is the fitted concentration of half-maximal effect; nearly all actives have a fitted effect of over 30% in size
Active calls of the source: *; i = inactive; ? = inconclusive; / = no result given; [ ] = remark or other dose. Shown are actives, neighbours in structure and some others; about 6.5% of the full set was active somewhere. % is set by controls: 0 for no effect and ±100 for the full control effect.

SMILES | Vaccinia mCherry | HCMV antiviral | LASV entry inh | FMDV antiviral | Marburg entry inh | Vaccinia Venus
O=C(NC1CCN(Cc2ccc(Cl)cc2Cl)CC1)c1ccccc1 | i | -81* | ? | ? | ? | -16%
CC12C=C(C=Cc3ccc(Br)cc3)C(C)(C1)[C@H](c1ccc(Br)cc1)CC2=O (stereo partly drawn) | / | / | ? | / | -26%[14.2 µM] | /
Cc1cccc(-c2nc(C)c(CCNC(=O)C(=O)Nc3ccc(C)c(C)c3)s2)c1 | -8% | -9 | -1%[46.1 µM] | -16% | / | -10%
Cn1c(=O)n(C)c2cc(NS(=O)(=O)c3ccc4c(c3)CCCC4)ccc21 | / | -107* | -5% | ? | ? | /
CCOC(=O)c1cnn(-c2ccc(C(=O)Nc3cc(OC)c(OC)c(OC)c3)cc2)c1N | -2% | -1 | 8%[46.1 µM] | -14% | / | -6%
O=C(NC1CCCC1)c1ccc2c(c1)N(Cc1ccccc1F)C(=O)c1ccccc1S2 | -10% | ? | -15%[46.1 µM] | -13% | / | -7%
Cn1cc(NC(=O)CCl)cn1 | ? | -84* | ? | ? | ? | ?
COc1ccc(OC)c([C@@H]2C(C#N)=C(N)Oc3cc(C)n(Cc4ccccn4)c(=O)c32)c1 | / | / | / | / | -1% | /
Cc1cccc(CSc2nnc(CCCCCN)o2)c1 | -2% | -76* | ? | -19% | ? | -3%
COc1ccc(-c2nc(-c3ccncc3)no2)cc1 | / | 99 | / | -1% | / | /
COc1ccccc1/C=N/NC(=O)c1ccc(NC(=O)c2ccccc2Br)cc1 | -22% | -66* | 3% | -27% | 7% | -4%
COC(=O)/C=C/[C@H]1CCCN1c1ccc(OC)cc1 | / | -14 | / | / | / | /
CCCN1C(=O)c2ccccc2NC1c1ccc(OC)c(COc2cccc(OC)c2)c1 (stereo not drawn) | 5% | / | / | / | / | -18%
CCOC(=O)c1sc(NC(=O)CN(CC(C)C)CC(C)C)c(C(=O)OCC)c1C | / | -95* | -20% | 6% | ? | /
O=Cc1ccc(-c2cccs2)s1 | -26% | 13 | 10µM* | 26% | ? | ?
CCN1CCc2c(sc(-n3cccc3)c2C(C)NC(=O)Nc2cc(Cl)c(OC)cc2OC)C1 (stereo not drawn) | -10% | 21 | 3%[46.1 µM] | 2% | / | -6%
CCOC(=O)c1c(C)oc2ccc(N(C(=O)c3ccncc3)S(=O)(=O)c3ccc(F)cc3)cc12 | -16% | -5 | -3%[46.1 µM] | 6% | ? | -8%
CN(C(=O)COc1cc(=O)n(C)c2ccccc12)c1cccc(Cl)c1 | -11% | -32 | / | -24% | / | 0%
Cc1sc2ncnc(N3CCN(S(=O)(=O)c4ccc(C(C)(C)C)cc4)CC3)c2c1C | / | -82* | / | ? | / | /
Cc1cc2ncn(S(=O)(=O)c3ccc(S(N)(=O)=O)cc3)c2cc1C | / | 56 | / | -17% | / | /
Cc1cccc(OCc2n(CC(=O)OC3CC(C)CCC3C(C)C)c3ccccc3[n+]2C)c1 (stereo not drawn) | ? | / | ? | ? | 2.5µM* | -30%
C=CCN1C(=O)NC(=O)/C(=C/C=C/c2ccccc2)C1=O | -13% | -112* | 18% | ? | 17% | 21%
CC1CCN(C(C)C(=O)Nc2ccccc2-c2ccccc2)CC1 (stereo not drawn) | -13% | -32 | -4% | ? | 12µM* | -8%
C[C@H](CO)N1C[C@H](C)[C@@H](CN(C)Cc2ccc(C(=O)O)cc2)OCCCC[C@H](C)Oc2ccc(NC(=O)CCC(F)(F)F)cc2C1=O | / | 15 | / | / | / | /
O=C(CC1Oc2ccccc2NC1=O)NCc1ccccc1 (stereo not drawn) | i | -16 | / | -26% | / | -2%
SMILES | Vaccinia mCherry | HCMV antiviral | LASV entry inh | FMDV antiviral | Marburg entry inh | Vaccinia Venus
Cc1ccc(N(C)C(=O)Cn2cc(S(=O)(=O)N3CCCC3)c(S(=O)(=O)N3CCCC3)c2)cc1 | 0% | 6 | 11%[46.1 µM] | 14% | / | 4%
O=C(CSc1nc(-c2ccccc2)[nH]c1-c1ccccc1)Nc1ccc2c(c1)OCO2 | -25% | -109* | ? | ? | ? | -19%
CN(c1ccccc1)S(=O)(=O)c1cccc(C(=O)NNC(=O)c2ccccc2)c1 | -8% | ? | -10% | ? | ? | -18%
CC(=O)OC[C@H]1O[C@H](CC=NO[C@H](C)CN2CCCCc3nc(C)c(C)cc32)C=C[C@@H]1OC(C)=O | / | / | / | / | -21%[14.2 µM] | /
COc1ccccc1CN(Cc1nc2ccccc2c(=O)[nH]1)C(=O)Nc1ccc(C)cc1 | i | -28 | -10% | / | -19% | -10%
Clc1ccc(OCc2nc(-c3ccccn3)no2)c(Br)c1 | -7% | -61* | 9.2µM* | -48% | ? | -11%
OC(c1ccc(F)c(F)c1)c1ncc(-c2ccc(Cl)cc2)[nH]1 (stereo not drawn) | ? | -64* | / | 8% | / | ?
CCN(CC)CCOC(=O)c1ccc(NC(=O)c2cc3cc(OC)ccc3oc2=O)cc1 | 2% | 10 | 18%[46.1 µM] | -1% | 8%[46.1 µM] | 3%
Cc1cccc(CN2C(=O)/C(=C\c3ccc(C(=O)NCCN4CCOCC4)cc3)Sc3ccccc32)c1 | -4% | / | ? | 40µM* | ? | -26%
CC(C)C[C@@H](CN1CCCC1CN1C(=S)NC[C@@H]1Cc1ccccc1)N1C[C@H](Cc2ccc(O)cc2)N(CC2CCCCC2)C1=S (stereo partly drawn) | 8% | -73* | / | -24% | / | -8%
COC(=O)c1sc2cccc(F)c2c1S(=O)(=O)NCc1ccc(F)cc1 | -2% | 5 | 5%[46.1 µM] | 53% | / | 3%
Cc1ccc(CN2CCc3nc(N4CCN(c5ccccc5F)CC4)ncc3C2)s1 | -19% | -7 | 19%[46.1 µM] | ? | / | -20%
COc1cc(=O)n2c(c1C(=O)NC(C)c1ccco1)CCN(C(=O)c1ccnc(Cl)c1)CC2 (stereo not drawn) | -12% | / | / | -5% | / | -8%
Cc1ccc(-n2ncc3c(N4CCC5(CC4)OCCO5)ncnc32)c(C)c1 | -2% | 54 | / | 40µM* | / | -7%
COc1cc(/C=C/C(=O)c2ccccc2O)cc(OC)c1OC | 3% | 16 | / | 32µM* | / | -11%
Cc1nn(-c2ccccc2)c(Cl)c1C(=O)N1CCN(c2ncnc3c2cnn3-c2ccccc2)CC1 | / | -105* | 13µM* | 6.3µM* | 13µM* | ?
COc1ccccc1NC(=O)CSc1nc2n[nH]c(C)c2c(=N)n1-c1ccccc1Cl | / | -7 | ? | ? | 15µM* | /
O=[N+]([O-])c1ccc(O)c(/C=N/NC(=S)Nc2ccc(Cl)cc2Cl)c1 | ? | 0 | ? | -13% | ? | -13%
CCCOc1c(Br)cc(/C=N/O)cc1OC | / | -3 | -15% | 0% | 10µM* | ?
